Source: the supplement of paper PMC8975748
Where a name gives a salt, the structure may show the parent alone. ± gives the standard deviation of the averaged measurements.

Experiments:
[1] = system: Saccharomyces cerevisiae BY4741 SeMeCo community; assay: mean cell size (pixel area) (pixels); higher = larger cells; settings: 10 µM; 24 h; SM minimal medium
Procedure, shortened: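 Harmony analysis of automated confocal images of paraformaldehyde-fixed yeast gave the mean cell pixel area per well. The yeast was a Saccharomyces cerevisiae BY4741 community carrying four plasmids, each with a fluorescent marker and each complementing one auxotrophy, incubated for 24 h in SM medium containing drug at a final 10 µM in 384-well plates. Results are averaged over 3 replicates. Same SeMeCo high-content imaging drug screen: Selleck FDA-approved drugs at 10 µM, 24 h in SM medium, 384-well plates, 3 replicates.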

[2] = system: Saccharomyces cerevisiae BY4741 SeMeCo community; assay: z-score of subpopulation abundance vs DMSO median, subpopulation auxotrophic for M; higher = larger share of this subpopulation than in DMSO controls; settings: 10 µM; 24 h; SM minimal medium; subpopulation (auxotrophy): M
Procedure, shortened: (§1)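 Automated confocal microscopy of paraformaldehyde-fixed cells was used to follow a Saccharomyces cerevisiae BY4741 community carrying four plasmids, each restoring one auxotrophy and encoding a distinct fluorescent protein. The community was pre-grown overnight to OD600 1.0, diluted to 0.3, and added at 70 µl to 384-well plates acoustically predosed with library drugs (10 µM final) for 24 h of growth in minimal SM medium. Single-auxotroph fluorescent strains set thresholds and autofluorescence correction, and each subpopulation's abundance was scored as a z-score against the vehicle-well median.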

[3] = system: Saccharomyces cerevisiae BY4741 SeMeCo community; assay: z-score of subpopulation abundance vs DMSO median, subpopulation auxotrophic for L; higher = larger share of this subpopulation than in DMSO controls; settings: 10 µM; 24 h; SM minimal medium; subpopulation (auxotrophy): L
Procedure, shortened: as §1

[4] = system: Saccharomyces cerevisiae BY4741 SeMeCo community; assay: z-score of subpopulation abundance vs DMSO median, subpopulation auxotrophic for U; higher = larger share of this subpopulation than in DMSO controls; settings: 10 µM; 24 h; SM minimal medium; subpopulation (auxotrophy): U
Procedure, shortened: as §1

[5] = system: Saccharomyces cerevisiae BY4741 SeMeCo community; assay: z-score of subpopulation abundance vs DMSO median, subpopulation auxotrophic for H; higher = larger share of this subpopulation than in DMSO controls; settings: 10 µM; 24 h; SM minimal medium; subpopulation (auxotrophy): H
Procedure, shortened: as §1

[6] = system: Saccharomyces cerevisiae BY4741 SeMeCo community; assay: z-score of subpopulation abundance vs DMSO median, subpopulation auxotrophic for LU; higher = larger share of this subpopulation than in DMSO controls; settings: 10 µM; 24 h; SM minimal medium; subpopulation (auxotrophy): LU
Procedure, shortened: as §1

[7] = system: Saccharomyces cerevisiae BY4741 SeMeCo community; assay: z-score of subpopulation abundance vs DMSO median, subpopulation auxotrophic for LM; higher = larger share of this subpopulation than in DMSO controls; settings: 10 µM; 24 h; SM minimal medium; subpopulation (auxotrophy): LM
Procedure, shortened: as §1

[8] = system: Saccharomyces cerevisiae BY4741 SeMeCo community; assay: z-score of subpopulation abundance vs DMSO median, subpopulation auxotrophic for HU; higher = larger share of this subpopulation than in DMSO controls; settings: 10 µM; 24 h; SM minimal medium; subpopulation (auxotrophy): HU
Procedure, shortened: as §1

[9] = system: Saccharomyces cerevisiae BY4741 SeMeCo community; assay: z-score of subpopulation abundance vs DMSO median, subpopulation auxotrophic for UM; higher = larger share of this subpopulation than in DMSO controls; settings: 10 µM; 24 h; SM minimal medium; subpopulation (auxotrophy): UM
Procedure, shortened: as §1

[10] = system: Saccharomyces cerevisiae BY4741 SeMeCo community; assay: z-score of subpopulation abundance vs DMSO median, subpopulation auxotrophic for HL; higher = larger share of this subpopulation than in DMSO controls; settings: 10 µM; 24 h; SM minimal medium; subpopulation (auxotrophy): HL
Procedure, shortened: as §1

[11] = system: Saccharomyces cerevisiae BY4741 SeMeCo community; assay: z-score of subpopulation abundance vs DMSO median, subpopulation auxotrophic for HLU; higher = larger share of this subpopulation than in DMSO controls; settings: 10 µM; 24 h; SM minimal medium; subpopulation (auxotrophy): HLU
Procedure, shortened: as §1

[12] = system: Saccharomyces cerevisiae BY4741 SeMeCo community; assay: z-score of subpopulation abundance vs DMSO median, subpopulation auxotrophic for HLM; higher = larger share of this subpopulation than in DMSO controls; settings: 10 µM; 24 h; SM minimal medium; subpopulation (auxotrophy): HLM
Procedure, shortened: as §1

[13] = system: Saccharomyces cerevisiae BY4741 SeMeCo community; assay: z-score of subpopulation abundance vs DMSO median, subpopulation auxotrophic for HUM; higher = larger share of this subpopulation than in DMSO controls; settings: 10 µM; 24 h; SM minimal medium; subpopulation (auxotrophy): HUM
Procedure, shortened: as §1

[14] = system: Saccharomyces cerevisiae BY4741 SeMeCo community; assay: z-score of subpopulation abundance vs DMSO median, subpopulation auxotrophic for LUM; higher = larger share of this subpopulation than in DMSO controls; settings: 10 µM; 24 h; SM minimal medium; subpopulation (auxotrophy): LUM
Procedure, shortened: as §1

[15] = system: Saccharomyces cerevisiae BY4741 SeMeCo community; assay: z-score of subpopulation abundance vs DMSO median, subpopulation auxotrophic for HLUM; higher = larger share of this subpopulation than in DMSO controls; settings: 10 µM; 24 h; SM minimal medium; subpopulation (auxotrophy): HLUM
Procedure, shortened: as §1

[16] = system: Saccharomyces cerevisiae BY4741 SeMeCo community; assay: z-score of subpopulation abundance vs DMSO median, subpopulation auxotrophic for HM; higher = larger share of this subpopulation than in DMSO controls; settings: 10 µM; 24 h; SM minimal medium; subpopulation (auxotrophy): HM
Procedure, shortened: as §1

[17] = system: Saccharomyces cerevisiae BY4741 SeMeCo community; assay: z-score of prototroph abundance vs DMSO median; higher = larger share of this subpopulation than in DMSO controls; settings: 10 µM; 24 h; SM minimal medium; subpopulation (auxotrophy): Prototroph
Procedure, shortened: as §1

Structure (SMILES) | mean cell size [1] | z-score of subpopulation abundance [2] | z-score of subpopulation abundance [3] | z-score of subpopulation abundance [4] | z-score of subpopulation abundance [5] | z-score of subpopulation abundance [6] | z-score of subpopulation abundance [7] | z-score of subpopulation abundance [8] | z-score of subpopulation abundance [9] | z-score of subpopulation abundance [10] | z-score of subpopulation abundance [11] | z-score of subpopulation abundance [12] | z-score of subpopulation abundance [13] | z-score of subpopulation abundance [14] | z-score of subpopulation abundance [15] | z-score of subpopulation abundance [16] | z-score of prototroph abundance [17]
Cc1cccc(C)c1OCC(C)N (stereo unspecified) [Mexiletine HCl] | 12.3 ± 0.13 | -0.98 | -0.39 | 0.62 | -0.52 | 0.44 | -0.69 | 0.61 | -0.36 | -0.55 | -0.19 | -1.23 | -0.49 | -0.37 | -0.35 |  | 
C/C=C1\[C@H]2C=C(C)C[C@]1(N)c1ccc(=O)[nH]c1C2 [(-)-Huperzine A (HupA)] | 12.04 ± 0.12 | 1.03 | -0.33 | 0.2 | -1.16 | -0.37 | -0.7 | -0.26 | 0.89 |  | -0.57 | -0.61 | 0.11 |  |  | 0.12 | 
CCN(CC)C(=O)C1(c2ccccc2)CC1CN (stereo unspecified) [Milnacipran HCl] | 12.3 ± 0.28 | -0.86 | 0.74 | 0.47 |  | 0.01 | 0 | -0.14 |  | -0.61 | -0.08 | -0.14 | -0.13 | 0.17 | -0.13 |  | 0.28
CCCCOc1cc(C(=O)NCCN(CC)CC)c2ccccc2n1 [Dibucaine HCl] | 12.3 ± 0.24 | -0.03 | -0.47 | 0.46 | -0.92 | -0.21 | 0.03 | -0.13 | 0.1 |  | -0.62 | -0.03 | 0.03 | -0.54 | -0.06 |  | 
Oc1c(Br)cc(Br)c2cccnc12 [Broxyquinoline] | 14.7 ± 0.16 | 3.22 | 0.17 | -3.11 | 11.6 | 6.62 | 5.88 | 16.9 | 6.77 |  | 27.1 | 49.4 | 15.8 | 12.8 | 44.9 |  | -16.8
CCN(CC)CCNC(=O)c1cc(S(C)(=O)=O)ccc1OC [Tiapride Hydrochloride] | 12.36 ± 0.12 | 0.16 | 0.96 |  | 0.23 | 1.17 | 0.55 | 0.47 | 0.43 | 0.93 | 0.72 | 3.15 | 0.14 | 0.9 |  | 0.84 | -1.37
Cc1nc2n(c(=O)c1CCN1CCC(c3noc4cc(F)ccc34)CC1)CCCC2O (stereo unspecified) [Paliperidone] | 12 ± 0.24 | 0.41 | -0.99 | 0.75 |  | -0.02 | -0.14 | 0.19 | 0.49 | -1.06 | -0.96 | -1.03 | 0.09 | -1.04 | -0.53 |  | 0.1
CC[C@@H]1/C=C(\C)C[C@H](C)C[C@H](OC)[C@H]2O[C@@](O)(C(=O)C(=O)N3CCCC[C@H]3C(=O)O[C@H](/C(C)=C/[C@@H]3CC[C@@H](O)[C@H](OC)C3)[C@H](C)[C@@H](O)CC1=O)[C@H](C)C[C@@H]2OC [Ascomycin (FK520)] | 11.8 ± 0.18 | 1.34 | 0.1 | -0.06 | 1.96 | -0.23 | 1.39 | 1.75 | 0.63 |  | 2.5 | 1.57 | 2.57 |  |  | 1.4 | -1.94
CC(C)(C)C1CCC(CC2=C(O)c3ccccc3C(=O)C2=O)CC1 (stereo unspecified) [Buparvaquone] |  | 2.2 | 0.5 |  | -0.05 | 0.03 | 0.78 | -0.75 | 0.54 | -0.13 | 0.03 | 0.05 | 0.83 | 0.35 | 0.04 | 1.55 | -0.85
CCN(CC)CCNC(=O)c1cc(Cl)c(N)cc1OC [Metoclopramide HCl] |  | 1.12 | -0.18 | -1.06 | -1.04 | -1.25 | 0.33 | -0.72 | -1.49 |  | -0.43 | -0.58 | -1.06 | -0.48 | -0.49 | 1.14 | 0.83
CCC(=O)O[C@@H]1CC(=O)O[C@H](C)C/C=C/C=C/[C@H](O)[C@H](C)C[C@H](CC=O)[C@H](O[C@@H]2O[C@H](C)[C@@H](O[C@H]3C[C@@](C)(O)[C@@H](OC(=O)CC)[C@H](C)O3)[C@H](N(C)C)[C@H]2O)[C@H]1OC [Midecamycin] |  | 1.11 | -0.17 | -0.73 | 0.88 | -0.66 | 0.61 | 0.44 | -0.3 | 1.52 | -0.1 | 0.18 | 0.7 | -0.4 | -0.96 | 1.3 | -0.41
C=C[C@H]1CN2CC[C@H]1C[C@H]2[C@H](O)c1ccnc2ccc(OC)cc12 [Quinine HCl Dihydrate] |  | 0.59 | -0.67 |  | 0.07 | -0.08 | -0.52 | 0.2 | 1.09 | -0.28 | -0.42 | 0.48 | 0.21 | 0.52 | 0.6 | -0.08 | -0.12
CCCCOc1cc(C(=O)OCCN(CC)CC)ccc1N [Oxybuprocaine HCl] |  | 0.72 | 0.22 | -0.29 | -0.22 | -0.72 | 0.31 | 0.6 | -0.55 | 0.21 | -0.16 | 1.25 | 0.57 | 0.25 | 0.34 | 0.19 | -0.08
Nc1c(Br)cc(Br)cc1CN[C@H]1CC[C@H](O)CC1 [Ambroxol HCl] |  | -0.93 | -1.26 | -0.79 |  | -0.9 | -0.43 | -1.1 | -0.8 | -0.86 | -0.39 | -0.5 | -0.94 | -1.08 | -0.43 | -1.17 | 
Cc1ncc([N+](=O)[O-])n1CCOC(=O)c1ccccc1 [Metronidazole Benzoate] |  | -0.51 | -0.6 | -0.16 | -1.17 | -1.05 | -0.57 | -1 | -0.26 |  | -1.28 | -0.79 | -0.37 | -1.13 | -0.51 | 0.12 | 0.95
